Compound activity deposited in PubChem BioAssay by National Center for Advancing Translational Sciences (NCATS).
The entries come from a sample that favours hits as a whole.
IMPase cell inh: membrane-permeable compound that blocks inositol monophosphatase; AID 901; inhibition (IP1 accumulation), % at 46.1 µM; CHO-M1 cells, IP1 accumulation, HTRF TR-FRET ratio; 120,000 tested, under 10 active; active = well fitted curve in the direction sought with a large enough effect in the signal ratio, not every such curve was filed as active; inconclusive = small, poorly fitted or top-dose-only effect, or a change in a side signal; inactive = no such curve, though single readings can be large or run the other way; the % refers to the signal ratio;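 also: cells stimulated with carbachol in lithium chloride buffer; plate controls were DMSO basal wells for no effect and reference inhibitor wells for full effect; higher means more IMPase inhibition seen as more IP1 and lower FRET ratio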
Target sequence (P97697 whole entry, looked up): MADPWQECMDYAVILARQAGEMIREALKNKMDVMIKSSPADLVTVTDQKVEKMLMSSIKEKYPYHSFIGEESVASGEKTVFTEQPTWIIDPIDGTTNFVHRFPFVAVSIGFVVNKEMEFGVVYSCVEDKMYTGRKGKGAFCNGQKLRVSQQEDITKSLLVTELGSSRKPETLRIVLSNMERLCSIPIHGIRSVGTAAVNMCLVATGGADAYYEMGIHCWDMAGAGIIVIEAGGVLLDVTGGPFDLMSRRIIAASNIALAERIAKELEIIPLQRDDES
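The IP-One HTRF competitive assay in carbachol-stimulated CHO-M1 cells quantifies cellular IP1. Compounds spanned up to 46 uM final, and activity is expressed as AC50 from concentration-response fits of the ratio and donor data.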
IkB signaling: IkB pathway inhibition in ABC-DLBCL cells. Potency, µM (doses to about 57.1 µM), inactives show at the highest dose IkBa stabilization activation. 110,000 tested, 0.04% active. ABC-DLBCL IkBa-CBG/CBR dual luciferase ratio, 4 h; response scale: scaled: untreated 0%, proteasome inhibitor 100%. AID 445; active = well fitted curve in the direction sought with a large enough effect in the signal ratio, not every such curve was filed as active; inconclusive = small, poorly fitted or top-dose-only effect, or a change in a side signal; the % refers to the signal ratio;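 also: potency is read from the fitted curve at half-maximal effect; the direction sought is a rising ratio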
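In this assay, an IκBα–CBG68 fusion accumulates when IKK-driven degradation is blocked; native CBR normalizes for cell number. OCI-Ly3 cells were treated 4 h with compound and doxycycline, then green and red light read after Chroma-Glo addition.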
Hsp90 Hop PPI: changes Hsp90-Hop TPR2A binding signal, up or down; AlphaScreen TPR2A-His6 binding biotin-Hsp90 C-terminal peptide; Potency, µM (series often up to 57 µM), for inactives: top-dose activity change, negative = inhibition; 71,000 tested, 0.44% active; AID 595; active = well fitted curve in either direction with a large enough effect; inconclusive = small, poorly fitted or top-dose-only effect, or another doubt; also: potency is read from the fitted curve at half-maximal effect; % is scaled to controls: 0 for no effect and ±100 for the full control effect
Luciferase inh: firefly luciferase inhibition; P08659; purified firefly luciferase, luminescence, 8 min; Potency, µM (doses to about 57.1 µM), for inactives: top-dose activity change, negative = inhibition, hits mostly inhibitors; 72,000 tested, 2.2% active; also: potency is read from the fitted curve at half-maximal effect; % is scaled to controls: 0 for no effect and ±100 for the full control effect; nearly all actives have a fitted effect of over 40% in size
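Luminescence read-out after 8 min at room temperature; enzyme reaction used luciferin plus 10 uM ATP (linear range) in imidazole buffer pH 7.2 with KCl, MgCl2, Tween 20 and BSA. Each sample was run as a titration.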
p53ts 39C kill: p53ts cell cytotoxicity, nonpermissive temperature. H1299-p53A138V viability at 39C, ATP luminescence, 24 h. Potency, µM (series often up to 46.1 µM), inactives show at the top dose activity change, negative = cell killing, actives largely listed as cytotoxic. 130,000 tested, 1.5% active; also: potency is read from the fitted curve at half-maximal effect; % is scaled to controls: 0 for no effect and ±100 for the full control effect; nearly all actives have a fitted effect of over 55% in size
p53ts 32C kill: kills p53ts cells at the permissive temperature. H1299-p53A138V at 32C, ATP luminescence viability, 24 h. Potency, µM (titrated, usually from 46.1 µM), without a hit: at the top dose activity change, negative = cytotoxicity, hits mostly cytotoxic. 130,000 tested, 0.93% active. AID 924;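 also: potency is read from the fitted curve at half-maximal effect; 0% = DMSO and -100% = full killing by reference compound; nearly all actives have a fitted effect of over 55% in size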
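ATP-content luminescence (ATPlite) read-out after 24 h compound exposure at 32C in H1299-p53A138V cells (600/well). Tested up to 46 uM. Normalized to DMSO (0%) and 100 uM tamoxifen (100% killing); Hill-fit AC50.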
The depositor's hits bear a star; [ ] = remark or other dose. Unless noted, calls follow the shape of the dose curve; as a rule, active = well fitted curve in the direction sought with a large enough effect; inconclusive = small, poorly fitted or top-dose-only effect, or another doubt; inactive = no such curve, though single readings can be large; an effect the other way counts as inactive or inconclusive.

How did Cc1cc2nc(-c3cccc(NC(=O)c4ccc(Br)o4)c3C)oc2cc1C do in these assays?
IMPase cell inh: 4; IkB signaling: inconclusive; Hsp90 Hop PPI: -5%[11 µM]; Luciferase inh: 7.9µM*; p53ts 39C kill: inconclusive; p53ts 32C kill: inconclusive

What do the screens show for `c1ccc(-c2noc(-c3cccnc3)n2)cc1`?
IMPase cell inh: 22; IkB signaling: inconclusive; Hsp90 Hop PPI: 4%[11 µM]; Luciferase inh: 13µM*; p53ts 39C kill: -24%; p53ts 32C kill: inconclusive

What do the screens show for `C/C(=N\Nc1nc2ccccc2[nH]1)c1cc2ccccc2o1`?
IMPase cell inh: 6; p53ts 39C kill: 13µM*; p53ts 32C kill: 16µM*

How did CCc1ccc(NCc2cc3cc4c(cc3n(CC(=O)Nc3ccccc3Cl)c2=O)OCO4)cc1 do in these assays?
IkB signaling: 4%; p53ts 39C kill: -16%; p53ts 32C kill: 2%

What do the screens show for `Cc1ccccc1Nc1nn2c(=O)c3ccc(C(=O)NCc4ccccc4)cc3nc2s1`?
IkB signaling: 0%; p53ts 39C kill: -4%; p53ts 32C kill: -28%

How did Cc1ccccc1OC(=O)c1cc(-c2ccc3c(c2)OCCO3)on1 do in these assays?
IkB signaling: 2%; p53ts 39C kill: inconclusive; p53ts 32C kill: inconclusive

What do the screens show for `CCOc1ccccc1CNC(=O)c1ccc2c(c1)sc1nc(-c3cccc(OC)c3)cn12`?
IkB signaling: 2%; p53ts 39C kill: -22%; p53ts 32C kill: 1%

Results for Cc1csc(NC(=O)c2cccn2C)n1 ?
IMPase cell inh: -3

What do the screens show for `c1cncc(-c2nc(-c3ccc4c(c3)OCO4)cs2)c1`?
IMPase cell inh: -4; IkB signaling: 0%; Hsp90 Hop PPI: 5%; Luciferase inh: 13µM*; p53ts 39C kill: inconclusive; p53ts 32C kill: inconclusive

How did CCC1CCc2c(sc(NC(=O)c3ccoc3C)c2C(N)=O)C1 (stereo not given) do in these assays?
IMPase cell inh: -1; IkB signaling: 0%; Hsp90 Hop PPI: -8%; Luciferase inh: 13µM*; p53ts 39C kill: -5%; p53ts 32C kill: -18%

Results for Cc1ccc(Cc2cn3cc(-c4ccccc4)nc3s2)cc1 ?
IMPase cell inh: 3; IkB signaling: inconclusive; p53ts 39C kill: 4µM*; p53ts 32C kill: inconclusive

Results for CC1=C(C(=O)Nc2ccccc2)C(c2cccnc2)n2nc(SCc3ccccc3Cl)nc2N1 (stereo not given) ?
IkB signaling: 0%; p53ts 39C kill: -3%; p53ts 32C kill: -1%

Results for CCN(CC)CCCNC(=O)c1nn(C)c2c1CSc1ccccc1-2 ?
IkB signaling: inconclusive; p53ts 39C kill: 20µM*; p53ts 32C kill: inconclusive

What do the screens show for `Fc1ccc(-c2cn3cc(Cc4ccccc4Cl)sc3n2)cc1`?
IMPase cell inh: -3; IkB signaling: inconclusive; p53ts 39C kill: 5µM*; p53ts 32C kill: 7.9µM*

How did Cc1ccc(-c2nc(-c3nccc4ccccc34)oc2-c2ccccc2)cc1 do in these assays?
IkB signaling: inconclusive; Hsp90 Hop PPI: 4%[11 µM]; Luciferase inh: 3.2µM*; p53ts 39C kill: 4%[9.22 µM]; p53ts 32C kill: -1%[9.22 µM]

Results for COc1cccc(N2CCN(C(=O)c3cnn(-c4ccc(C)cc4C)c3C3CCN(C(=O)OC(C)(C)C)CC3)CC2)c1 ?
IkB signaling: inconclusive; p53ts 39C kill: 7%; p53ts 32C kill: 34%

How did Nc1nc(CSc2nc3ccccc3[nH]2)cs1 do in these assays?
IMPase cell inh: 4; IkB signaling: 2%; Hsp90 Hop PPI: -5%[11 µM]; Luciferase inh: -21%; p53ts 39C kill: -18%; p53ts 32C kill: -29%

Results for Cn1cnc2c(=O)oc3ccc(S(=O)(=O)Nc4ccc(F)cc4)cc3c21 ?
IkB signaling: 5%; p53ts 39C kill: 13µM*; p53ts 32C kill: -15%

How did COc1cccc(Cn2c(=O)c(-c3ccccc3)nc3cnc(N(C)C)nc32)c1 do in these assays?
IkB signaling: -1%[11.4 µM]; Hsp90 Hop PPI: 10µM*; Luciferase inh: -2%[11.4 µM]; p53ts 39C kill: -12%; p53ts 32C kill: -7%

What do the screens show for `CSc1nn(Cc2ccc(F)cc2)c(N)c1S(=O)(=O)c1ccc(Cl)cc1`?
IkB signaling: inconclusive; p53ts 39C kill: -17%; p53ts 32C kill: 10%

How did COc1ccccc1CNC(=O)CCCn1c(=O)c2cccn2c2ccccc21 do in these assays?
IkB signaling: 2%; p53ts 39C kill: inconclusive; p53ts 32C kill: inconclusive

How did CCCC1=Nc2cc(C(=O)NC3CCCCC3)ccc2Sc2ccc(C)cc21 do in these assays?
IkB signaling: -2%; p53ts 39C kill: -9%; p53ts 32C kill: 12%

How did COc1ccc(-c2nc3ccccc3s2)cc1NC(=O)c1ccccc1OC do in these assays?
IMPase cell inh: -2; IkB signaling: 14%; p53ts 39C kill: -8%; p53ts 32C kill: -15%

Results for Cc1cccc(NC(=O)CSc2nccn2Cc2ccc(F)cc2)c1C ?
IkB signaling: 5%; p53ts 39C kill: -32%; p53ts 32C kill: 10%

What do the screens show for `CC(C)(C)CC(C)(C)c1ccc(O)c(Cc2ccc(Cl)cc2Cl)c1`?
p53ts 39C kill: 25µM*; p53ts 32C kill: inconclusive

How did COc1ccc(NC(=O)c2cnc[nH]2)cc1 do in these assays?
IkB signaling: 2%; p53ts 39C kill: 13µM*; p53ts 32C kill: 7.9µM*

What do the screens show for `COc1cccc(NC(=O)N(Cc2cn(C)c3ccccc23)C2CCCCC2)c1`?
IkB signaling: inconclusive; p53ts 39C kill: inconclusive; p53ts 32C kill: -25%

What do the screens show for `Nc1ccc(Br)c2c1C(=O)c1ccccc1C2=O`?
IMPase cell inh: -4

Results for CCn1c(-c2ccc(N(C)C)cc2)nc2ccccc21 ?
IMPase cell inh: 10; IkB signaling: -1%; Hsp90 Hop PPI: -6%; Luciferase inh: 1%; p53ts 39C kill: 4%; p53ts 32C kill: 3%

What do the screens show for `COc1cc2ccccc2cc1C(=O)Nc1ccc(N2CCN(C)CC2)cc1`?
IMPase cell inh: 20; IkB signaling: 0%; Hsp90 Hop PPI: -15%; Luciferase inh: 10µM*; p53ts 39C kill: 13µM*; p53ts 32C kill: inconclusive

How did CC1=C(/C=C/C(C)=C/C=C/C(C)=C/C(=O)Nc2ccc(O)cc2)C(C)(C)CCC1 do in these assays?
IMPase cell inh: 11; IkB signaling: inconclusive; Hsp90 Hop PPI: -9%; p53ts 39C kill: 16µM*; p53ts 32C kill: inconclusive
